Of roughly 7,900 targets only a part is listed; those with a hit were picked by preference. About 0.6% of all pairs of compound and target were hits. Unmarked numbers belong to inactive results.
Experiments:
Assay in all cases: log2 fold change, soluble protein after heating vs DMSO (PISA); higher = thermal stabilisation; K562 cells, 10 uM, 30 min; active = over 0.2 and 3.5 SD of the protein, either way, in both replicates (recomputed)
[1] = compound: C#Cc1cccc(Nc2ncnc3cc(OCCOC)c(OCCOC)cc23)c1 [erlotinib]
In short: (§1)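 Aliquots of K562 cells (2×10^6 cells/mL) treated with 10 μM compound for 30 min were heated for 3 min over 48°C-58°C. After pooling and extraction in PBS with 0.5% NP-40 at 4°C, soluble protein from a 21,000xg, 90 min spin was quantified by TMTpro 16plex LC-MS/MS with channel sums equalised. Thermal stability is expressed against control samples, from duplicates, as a log2 fold change.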

[2] = compound: C/C(=N\NC(=O)C1=CC(=CC=C1)S(=O)(=O)N2CCOCC2)/C3=C(C=CC(=C3)Cl)O
In short: as §1

[3] = compound: C1=CC(=C(C=C1Cl)C2=NC3=NC=CN=C3C(=N2)NC4=CC=NC=C4)F
In short: as §1

[4] = compound: C1=CC(=CC=C1C2=NC3=C(N2)C=C(C=C3)C(=O)N)OC4=CC=C(C=C4)Cl
In short: as §1

[5] = compound: C1=CC2=C(C=CC(=C2)/C=C\3/C(=O)NC(=NCC4=CC=CS4)S3)N=C1
In short: as §1

[6] = compound: C1=CC2=NC=CN=C2C=C1/C=C/3\C(=O)NC(=O)S3
In short: as §1

[7] = compound: C1=CC=C(C=C1)C2=NC(=C(N2)C3=CC=NC=C3)C4=CC(=C(C=C4)Cl)O
In short: as §1

[8] = compound: C1=CC=C2C(=C1)C3=NNC4=CC=CC(=C43)C2=O
In short: as §1

[9] = compound: C1CCN(C1)C(=O)NC2=CC=CC(=C2)NC3=NC=C(C(=N3)NCCC4=CN=CN4)Br
In short: as §1

[10] = compound: C1CN(CCC1(CC2=CC=C(C=C2)Cl)N)C3=NC=NC4=C3C=CN4
In short: as §1

[11] = compound: C1COCCN1CCN2C3=CC=CC=C3N=C2NC(=O)C4=CC(=CC=C4)[N+](=O)[O-] [IRAK-1-4 Inhibitor I]
In short: as §1

[12] = compound: C=CC(=O)N1CCC[C@@H](n2nc(-c3ccc(Oc4ccccc4)cc3)c3c(N)ncnc32)C1 [ibrutinib]
In short: as §1

[13] = compound: CC(=O)c1cnc2ccc(-c3cc(Cl)c(O)c(Cl)c3)nc2c1N[C@H]1CC[C@H](CN(C)C)CC1
In short: as §1

[14] = compound: CC(C)(C)Cn1c(N)nc2ccc(-c3[nH]c(C(C)(C)C)nc3-c3ccc(F)cc3)nc21 [ralimetinib]
In short: as §1

[15] = compound: CC(C)(O)CC(=O)NCCn1ccc2ncnc(Nc3ccc(Oc4cccc(C(F)(F)F)c4)c(Cl)c3)c21
In short: as §1

[16] = compound: CC(C)C1=C2N=C(C=C(N2N=C1)NCC3=CC=CC=C3)NCCCCCCN
In short: as §1

[17] = compound: CC(C)C[C@@H](C=O)NC(=O)[C@H](CC(C)C)NC(=O)[C@H](CC(C)C)NC(=O)OCc1ccccc1
In short: as §1

[18] = compound: CC(C)N(C[C@H]1O[C@@H](n2cnc3c(N)ncnc32)[C@H](O)[C@@H]1O)[C@H]1C[C@@H](CCc2nc3cc(C(C)(C)C)ccc3[nH]2)C1 [pinometostat]
In short: as §1

[19] = compound: CC1=C(C(CC(=O)N1)C2=CC=C(C=C2)C(F)(F)F)C(=O)NC3=C(C=C4C(=C3)C=NN4)F
In short: as §1

[20] = compound: CC1=C(C2=C(C=C1)C(=O)C3=CC=CC=C3N2CCCN)C
In short: as §1

Sequence of UniProt P52306 (P52306 whole entry, looked up): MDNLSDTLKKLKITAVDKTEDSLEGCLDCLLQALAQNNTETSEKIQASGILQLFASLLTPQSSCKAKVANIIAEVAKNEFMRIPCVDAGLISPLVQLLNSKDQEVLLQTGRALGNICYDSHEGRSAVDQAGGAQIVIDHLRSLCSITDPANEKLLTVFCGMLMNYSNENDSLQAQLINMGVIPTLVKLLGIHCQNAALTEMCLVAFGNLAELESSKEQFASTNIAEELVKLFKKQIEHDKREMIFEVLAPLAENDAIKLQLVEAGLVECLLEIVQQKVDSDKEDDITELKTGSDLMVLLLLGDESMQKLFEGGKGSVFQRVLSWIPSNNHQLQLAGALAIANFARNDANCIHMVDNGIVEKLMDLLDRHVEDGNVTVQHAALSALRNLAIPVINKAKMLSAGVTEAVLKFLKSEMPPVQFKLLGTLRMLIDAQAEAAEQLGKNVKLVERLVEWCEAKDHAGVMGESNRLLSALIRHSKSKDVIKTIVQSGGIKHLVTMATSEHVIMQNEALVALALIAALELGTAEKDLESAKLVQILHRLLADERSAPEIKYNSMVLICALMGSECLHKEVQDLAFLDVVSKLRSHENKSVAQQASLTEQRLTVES
Sequence of UniProt Q5RL73 (Q5RL73 whole entry, looked up): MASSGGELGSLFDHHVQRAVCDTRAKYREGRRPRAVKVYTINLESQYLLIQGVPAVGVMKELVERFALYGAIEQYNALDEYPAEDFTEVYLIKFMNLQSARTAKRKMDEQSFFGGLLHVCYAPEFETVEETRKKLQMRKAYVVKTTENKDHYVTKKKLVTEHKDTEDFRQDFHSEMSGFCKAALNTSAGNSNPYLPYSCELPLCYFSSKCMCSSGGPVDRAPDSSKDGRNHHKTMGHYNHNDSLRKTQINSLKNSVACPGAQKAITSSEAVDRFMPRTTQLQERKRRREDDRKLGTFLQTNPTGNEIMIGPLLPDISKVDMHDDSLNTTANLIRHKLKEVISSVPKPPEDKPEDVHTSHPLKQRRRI
Sequence of UniProt Q92878 (Q92878 whole entry, looked up): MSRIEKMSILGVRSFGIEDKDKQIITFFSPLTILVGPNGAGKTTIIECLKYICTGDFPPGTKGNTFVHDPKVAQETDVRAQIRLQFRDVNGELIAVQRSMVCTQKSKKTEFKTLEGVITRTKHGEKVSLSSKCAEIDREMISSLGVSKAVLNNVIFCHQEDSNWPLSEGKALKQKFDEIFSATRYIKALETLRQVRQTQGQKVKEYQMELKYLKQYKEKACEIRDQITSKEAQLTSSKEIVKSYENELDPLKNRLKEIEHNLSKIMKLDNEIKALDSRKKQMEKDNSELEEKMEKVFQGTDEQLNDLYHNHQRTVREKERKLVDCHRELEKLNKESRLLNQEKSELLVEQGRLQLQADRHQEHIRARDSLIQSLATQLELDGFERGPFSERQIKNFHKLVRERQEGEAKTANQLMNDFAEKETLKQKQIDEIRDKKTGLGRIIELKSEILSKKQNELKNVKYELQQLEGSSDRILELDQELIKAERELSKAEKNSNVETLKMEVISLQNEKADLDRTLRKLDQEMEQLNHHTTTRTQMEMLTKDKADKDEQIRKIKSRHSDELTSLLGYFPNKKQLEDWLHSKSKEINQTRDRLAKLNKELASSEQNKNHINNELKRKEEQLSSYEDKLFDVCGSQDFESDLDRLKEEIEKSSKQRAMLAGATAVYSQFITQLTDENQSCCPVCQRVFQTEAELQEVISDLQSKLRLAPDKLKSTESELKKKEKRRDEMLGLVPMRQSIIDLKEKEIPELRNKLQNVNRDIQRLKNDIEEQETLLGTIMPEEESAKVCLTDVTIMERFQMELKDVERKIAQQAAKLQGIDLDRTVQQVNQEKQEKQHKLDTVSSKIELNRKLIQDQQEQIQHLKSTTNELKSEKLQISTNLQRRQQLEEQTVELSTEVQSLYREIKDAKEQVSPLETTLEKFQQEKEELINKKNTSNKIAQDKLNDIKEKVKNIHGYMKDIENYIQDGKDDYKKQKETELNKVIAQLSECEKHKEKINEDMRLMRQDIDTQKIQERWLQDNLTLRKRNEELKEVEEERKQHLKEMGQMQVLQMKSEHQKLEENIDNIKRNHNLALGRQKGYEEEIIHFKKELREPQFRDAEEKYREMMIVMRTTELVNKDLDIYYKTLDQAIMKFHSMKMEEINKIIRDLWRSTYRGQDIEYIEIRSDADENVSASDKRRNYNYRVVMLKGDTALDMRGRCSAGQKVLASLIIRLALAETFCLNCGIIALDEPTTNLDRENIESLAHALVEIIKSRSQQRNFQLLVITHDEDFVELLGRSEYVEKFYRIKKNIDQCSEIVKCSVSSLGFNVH
Sequence of UniProt P58004 (P58004 whole entry, looked up): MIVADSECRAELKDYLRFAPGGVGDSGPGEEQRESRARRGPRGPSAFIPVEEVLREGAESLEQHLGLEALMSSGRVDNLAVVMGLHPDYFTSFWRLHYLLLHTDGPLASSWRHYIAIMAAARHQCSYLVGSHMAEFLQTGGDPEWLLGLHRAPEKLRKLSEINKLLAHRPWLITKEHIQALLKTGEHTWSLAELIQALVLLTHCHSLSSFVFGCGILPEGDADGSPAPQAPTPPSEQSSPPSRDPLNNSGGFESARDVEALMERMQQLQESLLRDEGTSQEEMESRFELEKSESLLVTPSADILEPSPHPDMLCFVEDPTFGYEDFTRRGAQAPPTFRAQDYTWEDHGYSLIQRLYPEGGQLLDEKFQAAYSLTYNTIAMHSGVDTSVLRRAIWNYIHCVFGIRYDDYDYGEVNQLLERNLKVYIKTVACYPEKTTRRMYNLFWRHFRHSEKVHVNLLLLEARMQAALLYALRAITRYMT
Sequence of UniProt Q15758 (Q15758 whole entry, looked up): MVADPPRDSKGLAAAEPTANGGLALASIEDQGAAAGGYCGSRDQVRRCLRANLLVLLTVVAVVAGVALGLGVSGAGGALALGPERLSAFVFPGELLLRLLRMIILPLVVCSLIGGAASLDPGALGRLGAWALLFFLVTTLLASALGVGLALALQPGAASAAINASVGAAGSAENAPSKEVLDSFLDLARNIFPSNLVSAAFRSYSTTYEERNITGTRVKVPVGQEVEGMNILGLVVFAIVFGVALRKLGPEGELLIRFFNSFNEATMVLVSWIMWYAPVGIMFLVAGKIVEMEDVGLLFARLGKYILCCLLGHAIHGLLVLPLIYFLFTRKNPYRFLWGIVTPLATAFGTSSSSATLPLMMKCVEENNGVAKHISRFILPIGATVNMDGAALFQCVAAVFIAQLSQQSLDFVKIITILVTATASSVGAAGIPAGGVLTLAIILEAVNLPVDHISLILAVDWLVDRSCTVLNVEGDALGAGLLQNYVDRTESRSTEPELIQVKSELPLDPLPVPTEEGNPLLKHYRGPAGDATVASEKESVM
Sequence of UniProt O75116 (O75116 whole entry, looked up): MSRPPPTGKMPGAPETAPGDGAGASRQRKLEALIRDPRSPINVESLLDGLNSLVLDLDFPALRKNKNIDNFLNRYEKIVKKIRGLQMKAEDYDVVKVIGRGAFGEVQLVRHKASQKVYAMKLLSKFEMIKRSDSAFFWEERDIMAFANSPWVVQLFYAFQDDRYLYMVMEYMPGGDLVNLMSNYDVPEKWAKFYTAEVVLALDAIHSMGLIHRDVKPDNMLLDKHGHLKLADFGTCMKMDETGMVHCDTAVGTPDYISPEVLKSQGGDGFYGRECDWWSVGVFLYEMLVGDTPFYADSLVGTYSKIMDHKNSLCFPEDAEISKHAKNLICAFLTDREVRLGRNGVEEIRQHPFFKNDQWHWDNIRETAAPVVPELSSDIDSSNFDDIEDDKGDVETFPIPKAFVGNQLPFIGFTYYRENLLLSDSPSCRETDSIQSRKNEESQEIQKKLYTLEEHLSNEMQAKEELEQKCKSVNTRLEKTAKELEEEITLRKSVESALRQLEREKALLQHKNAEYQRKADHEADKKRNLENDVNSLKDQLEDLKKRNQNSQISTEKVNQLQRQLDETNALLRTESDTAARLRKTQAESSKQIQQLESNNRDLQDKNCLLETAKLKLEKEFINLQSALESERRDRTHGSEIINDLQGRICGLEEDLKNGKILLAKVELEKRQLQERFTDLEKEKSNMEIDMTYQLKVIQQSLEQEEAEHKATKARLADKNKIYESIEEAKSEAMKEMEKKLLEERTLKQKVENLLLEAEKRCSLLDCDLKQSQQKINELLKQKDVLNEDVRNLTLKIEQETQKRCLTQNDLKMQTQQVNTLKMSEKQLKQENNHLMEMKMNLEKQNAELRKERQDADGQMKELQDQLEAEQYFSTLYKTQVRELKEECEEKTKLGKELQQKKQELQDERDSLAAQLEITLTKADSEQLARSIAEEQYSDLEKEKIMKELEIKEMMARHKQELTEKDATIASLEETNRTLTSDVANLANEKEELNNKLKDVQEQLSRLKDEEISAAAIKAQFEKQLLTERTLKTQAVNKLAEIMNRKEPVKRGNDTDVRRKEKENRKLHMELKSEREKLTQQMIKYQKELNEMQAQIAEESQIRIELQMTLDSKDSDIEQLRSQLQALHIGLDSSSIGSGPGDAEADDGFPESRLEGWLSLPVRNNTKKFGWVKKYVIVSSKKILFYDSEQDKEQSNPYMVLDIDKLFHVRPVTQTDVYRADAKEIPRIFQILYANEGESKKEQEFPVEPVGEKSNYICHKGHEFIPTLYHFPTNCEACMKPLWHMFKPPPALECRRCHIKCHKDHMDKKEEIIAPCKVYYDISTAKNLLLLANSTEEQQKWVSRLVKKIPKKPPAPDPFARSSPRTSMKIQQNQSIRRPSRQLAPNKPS
Sequence of UniProt P51151 (P51151 whole entry, looked up): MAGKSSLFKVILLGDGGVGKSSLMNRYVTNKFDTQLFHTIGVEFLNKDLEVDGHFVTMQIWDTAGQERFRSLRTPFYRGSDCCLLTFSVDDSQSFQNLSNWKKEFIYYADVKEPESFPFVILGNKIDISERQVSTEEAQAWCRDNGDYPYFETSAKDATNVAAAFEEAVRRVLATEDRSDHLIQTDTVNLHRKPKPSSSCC

| Target | log2 fold change [1] | log2 fold change [2] | log2 fold change [3] | log2 fold change [4] | log2 fold change [5] | log2 fold change [6] | log2 fold change [7] | log2 fold change [8] | log2 fold change [9] | log2 fold change [10] | log2 fold change [11] | log2 fold change [12] | log2 fold change [13] | log2 fold change [14] | log2 fold change [15] | log2 fold change [16] | log2 fold change [17] | log2 fold change [18] | log2 fold change [19] | log2 fold change [20] |
| --- | --- | --- | --- | --- | --- | --- | --- | --- | --- | --- | --- | --- | --- | --- | --- | --- | --- | --- | --- | --- |
| SEC31A (UniProt O94979) | 0.049 | 0.023 | 0.006 | -0.025 | 0.094 | 0.016 | -0.045 | 0.023 | -0.06 | -0.025 | -0.076 | -0.11 | 0.005 | 0.028 | -0.054 | -0.008 | 0.033 | 0.071 | 0.016 | 0.095 |
| SESN2 (UniProt P58004) | 0.154 | 0.108 | -0.039 | -0.003 | 0.016 | 0.007 | -0.009 | -0.008 | -0.041 | -0.109 | -0.143 | 0.034 | 0 | 0.21 | -0.049 | -0.407 | 0.055 | 0.081 | 0.041 | -0.017 |
| RPS9 (UniProt P46781) | -0.099 | -0.05 | -0.384 | 0.024 | -0.069 | -0.011 | 0.047 | 0.002 | 0.102 | -0.172 | -0.1 | -0.025 | 0.108 | 0.125 | 0.047 | -0.025 | 0 | 0.206 | 0.005 | -0.585 (active) |
| RAB9A (UniProt P51151) | 0.037 | 0.05 | 0.017 | 0.016 | 0.046 | -0.022 | -0.005 | -0.01 | 0.017 | 0.056 | 0.018 | 0.018 | -0.001 | -0.001 | -0.014 | -0.126 | -0.008 | -0.027 | -0.021 | 0.06 |
| RPS14 (UniProt P62263) | -0.166 | -0.077 | -0.124 | 0.027 | -0.149 | -0.04 | 0.039 | 0.045 | 0.031 | -0.126 | -0.178 | 0.03 | 0.079 | 0.135 | -0.014 | -0.016 | 0.003 | -0.013 | 0.035 | -0.586 (active) |
| RRAS2 isoform 4 (UniProt P62070) | 0.002 | -0.076 | -0.046 | 0.015 | -0.006 | 0.038 | -0.015 | -0.059 | -0.085 | 0.093 | 0.011 | 0.097 | -0.009 | -0.023 | 0.242 | 0.077 | 0.005 | -0.034 | -0.019 | 0.077 |
| ROCK2 (UniProt O75116) | 0.05 | 0.02 | 0.031 | 0.003 | 0.158 | 0.126 | -0.009 | -0.071 | 0.036 | 0.099 | -0.037 | -0.052 | -0.137 | 0.032 | -0.049 | -0.138 | 0.034 | 0.021 | 0.29 (active) | 0 |
| SLC1A5 (UniProt Q15758) | -0.001 | 0.003 | 0.043 | 0.002 | -0.051 | 0.006 | 0.075 | -0.046 | -0.052 | 0.089 | 0.035 | 0.028 | 0.013 | 0.046 | -0.002 | 0.23 | -0.052 | -0.034 | -0.012 | -0.014 |
| RAD50 isoform 2 (UniProt Q92878) | 0.02 | 0.034 | 0.076 | 0.001 | 0.029 | 0 | 0.02 | 0.015 | -0.034 | 0.029 | -0.005 | -0.004 | -0.099 | -0.03 | -0.003 | -0.002 | -0.014 | -0.013 | -0.008 | 0.006 |
| RHOA (UniProt P61586) | 0.028 | -0.029 | 0.012 | -0.052 | -0.094 | -0.161 | 0.114 | 0.018 | -0.05 | 0.01 | 0.108 | -0.015 | 0.047 | 0.251 | -0.034 | 0.063 | -0.07 | -0.023 | 0.002 | -0.007 |
| RAP1GDS1 isoform 5 (UniProt P52306) | 0.019 | -0.012 | -0.021 | -0.013 | 0.027 | 0.106 | -0.016 | -0.038 | -0.023 | -0.077 | -0.044 | -0.098 | 0.04 | 0.005 | -0.114 | -0.277 (active) | -0.005 | 0.067 | 0.011 | 0.008 |
| RBM48 isoform 2 (UniProt Q5RL73) | -0.048 | 0.017 | -0.065 | -0.026 | 0.053 | 0.055 | -0.144 | 0.042 | 0.118 | -0.115 | 0.15 | 0.051 | -0.018 | 0.004 | 0.004 | 0.156 | -0.301 | 0.068 | -0.099 | -0.151 |
